# From the supplement of paper PMC6853941
# A number with no mark means an inactive call.
# Test system: MCF10A
# Test: perturbation Mahalanobis distance of morphological profile vs DMSO controls (Mahalanobis distance (SD units)); higher = stronger morphological change, active = 7 or more
# Conditions: screen batch: Batch1_Mahalanobis_Distance; 72 h
# Description: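 MCF10A cells were seeded onto drugs dispensed acoustically into 384-well plates, using one dose per drug chosen from its human peak plasma concentration, and incubated for 72 h at 37 °C. Cells were stained for DNA, tubulin and mitochondria and imaged; 78 CellProfiler features were extracted, plate-normalised and compared with DMSO wells.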
row,Compound,perturbation Mahalanobis distance
1,C[C@H](N[C@@H](CCc1ccccc1)C(=O)O)C(=O)N1CCC[C@H]1C(=O)O [Enalaprilat] (0.67 µM),3.78
2,NC[C@@H]1O[C@H](O[C@H]2[C@@H](O)[C@H](O[C@@H]3[C@@H](O)[C@H](N)C[C@H](N)[C@H]3O[C@H]3O[C@H](CO)[C@@H](O)[C@H](O)[C@H]3N)O[C@@H]2CO)[C@H](N)[C@@H](O)[C@@H]1O [Paromomycin] (332.3 µM),4.01
3,COc1cc(C)c(/C=C/C(C)=C/C=C/C(C)=C/C(=O)O)c(C)c1C [Acitretin] (7.7 µM),6.19
4,CCOC(=O)c1ncn2c1CN(C)C(=O)c1cc(F)ccc1-2 [Flumazenil] (1.6 µM),4.28
5,O=c1ncnc2[nH][nH]cc1-2 [Allopurinol] (139.6 µM),2.93
6,CCN(CC)C(=S)SSC(=S)N(CC)CC [Disulfiram] (6.7 µM),2.16
7,CC[C@]1(O)C[C@H]2CN(CCc3c([nH]c4ccccc34)[C@@](C(=O)OC)(c3cc4c(cc3OC)N(C)[C@H]3[C@@](O)(C(=O)OC)[C@H](OC(C)=O)[C@]5(CC)C=CCN6CC[C@]43[C@@H]65)C2)C1 [Vinblastine] (0.12 µM),11.4 (active)
8,Nc1nc(Cl)nc2c1ncn2[C@@H]1O[C@H](CO)[C@@H](O)[C@@H]1F [Clofarabine] (7.5 µM),10.2 (active)
9,CC(N=C(NC#N)Nc1ccncc1)C(C)(C)C (stereo not given) [Pinacidil] (8.3 µM),4.94
10,CN(C)CCCN1c2ccccc2Sc2ccc(C(F)(F)F)cc21 [Triflupromazine] (1.4 µM),4.75
11,O=C(CCCCCCC(=O)Nc1ccccc1)NO [Vorinostat] (9.8 µM),11 (active)
12,Cc1ncc([N+](=O)[O-])n1CCO [Metronidazole] (58.4 µM),3.04
13,NC(=O)OCC(COC(N)=O)c1ccccc1 [Felbamate] (205.7 µM),2.24
14,CC12CCC(=O)C=C1C=CC1C2CCC2(C)C1CCC21CCC(=O)O1 (stereo not given) [Canrenone] (3 µM),3.06
15,CN(C)C(=N)N=C(N)N [Metformin] (38.4 µM),1.76
16,CN1CCC(=C2c3ccccc3CCc3cccnc32)CC1 [Azatadine] (0.43 µM),2.42
17,N=C(N)c1ccc(OCCCCCOc2ccc(C(=N)N)cc2)cc1 [Pentamidine] (7.4 µM),7.67 (active)
18,CC(C)NCC(O)c1ccc(O)c(O)c1 (stereo not given) [Isoproterenol] (11.8 µM),3.12
19,CNC1(C)C2CCC(C2)C1(C)C (stereo not given) [Mecamylamine] (3.6 µM),2.25
20,CCCCN(CCCC)CCC(O)c1cc2c(Cl)cc(Cl)cc2c2cc(C(F)(F)F)ccc12 (stereo not given) [Halofantrine] (63.9 µM),7.37 (active)
21,Nc1ccc(O)c(C(=O)O)c1 [Mesalazine] (39.2 µM),3.41
22,COC(=O)C1=C(C)NC(C)=C(C(=O)OCC(C)C)C1c1ccccc1[N+](=O)[O-] (stereo not given) [Nisoldipine] (13 µM),2.36
23,NC(=O)c1ncn([C@@H]2O[C@H](CO)[C@@H](O)[C@H]2O)n1 [Ribavirin] (75.3 µM),5.79
24,CC1(C)O[C@@H]2[C@@H](CO[C@@]3(COS(N)(=O)=O)OC(C)(C)O[C@@H]23)O1 [Topiramate] (76.6 µM),2.96
25,C#C[C@]1(O)CC[C@H]2[C@@H]3CCC4=CC(=O)CC[C@@H]4[C@H]3CC[C@@]21CC [Levonorgestrel] (0.24 µM),3.22
26,CC1=NS(=O)(=O)c2cc(Cl)ccc2N1 [Diazoxide] (86.7 µM),2.69
27,OC(CCN1CCCCC1)(c1ccccc1)C1CCCCC1 (stereo not given) [Trihexyphenidyl] (3.3 µM),1.96
28,COc1cc(C(=O)NS(=O)(=O)c2ccccc2C)ccc1Cc1cn(C)c2ccc(NC(=O)OC3CCCC3)cc12 [Zafirlukast] (0.26 µM),2.19
29,Nc1nc(N)c2nc(-c3ccccc3)c(N)nc2n1 [Triamterene] (2 µM),3.18
30,NC(N)=NCC1COC2(CCCCC2)O1 (stereo not given) [Guanadrel] (140.7 µM),2.66
